This passage reports binding signal results from article PMC7862700, “An all-to-all approach to the identification of sequence-specific readers for epigenetic DNA modifications on cytosine”.

Holding throughout (experiment): DAPPL (digital affinity profiling via proximity ligation, sequencing); 10 mM Tris-HCl pH 7.5, 50 mM NaCl, 1 mM DTT, 4% glycerol, room temperature, 30 min; GST-TFs on glutathione beads, 16-mer random dsDNA library, 0.1% formaldehyde crosslink after washing; high values mean tight binding
Holding throughout (details): protein: recombinant; tags: N-terminal GST; dsDNA, one strand shown

For assay [1], the target named is T1, ERF (Homo sapiens, UniProt P50548 1-548).
T1 sequence: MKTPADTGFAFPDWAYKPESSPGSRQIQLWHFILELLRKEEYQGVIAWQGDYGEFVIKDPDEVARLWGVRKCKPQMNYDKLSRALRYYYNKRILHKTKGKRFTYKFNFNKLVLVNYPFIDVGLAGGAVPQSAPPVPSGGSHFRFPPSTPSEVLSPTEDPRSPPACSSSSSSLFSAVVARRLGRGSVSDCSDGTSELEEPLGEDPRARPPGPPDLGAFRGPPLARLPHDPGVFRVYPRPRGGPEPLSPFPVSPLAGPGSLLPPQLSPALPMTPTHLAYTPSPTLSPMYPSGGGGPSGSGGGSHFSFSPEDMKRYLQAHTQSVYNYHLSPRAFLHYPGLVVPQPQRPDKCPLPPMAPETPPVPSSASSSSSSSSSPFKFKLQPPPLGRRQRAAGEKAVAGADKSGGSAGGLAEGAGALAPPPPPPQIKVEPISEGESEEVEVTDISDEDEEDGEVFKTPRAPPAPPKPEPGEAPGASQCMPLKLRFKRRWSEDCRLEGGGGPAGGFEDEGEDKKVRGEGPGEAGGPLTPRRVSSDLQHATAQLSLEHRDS
Summed up: (§1)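 Binding signal is defined as a hexamer's read frequency for one factor over its frequency for the tag-only sample. To obtain reads, GST-fused human transcription factors were expressed in yeast, captured on glutathione beads, barcoded with DNA and pooled with that sample. Pools met 200 nmole of a 16-mer random double-stranded DNA library in Tris/NaCl/DTT/glycerol buffer for 30 min at room temperature before washing, 0.1% formaldehyde crosslinking, proximity ligation (BsaI/T4 ligase, 1 h, 37 °C), PCR and Illumina NextSeq500 sequencing.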

For assay [2], the target named is T2, ETV3L (Homo sapiens, UniProt Q6ZN32 1-361).
T2 sequence: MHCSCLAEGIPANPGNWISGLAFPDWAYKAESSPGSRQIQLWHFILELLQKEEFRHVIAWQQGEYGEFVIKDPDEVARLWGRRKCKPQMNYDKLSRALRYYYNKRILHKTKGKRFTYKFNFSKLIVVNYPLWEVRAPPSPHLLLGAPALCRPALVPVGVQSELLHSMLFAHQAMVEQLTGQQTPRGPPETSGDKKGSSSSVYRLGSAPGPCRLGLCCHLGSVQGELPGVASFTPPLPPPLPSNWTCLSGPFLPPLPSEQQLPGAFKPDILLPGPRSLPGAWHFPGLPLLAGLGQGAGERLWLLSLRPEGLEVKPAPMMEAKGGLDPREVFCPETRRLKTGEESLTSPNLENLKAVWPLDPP
Summed up: as §1

For assay [3], the target named is T3, ETS2 (Homo sapiens, UniProt P15036 1-469).
T3 sequence: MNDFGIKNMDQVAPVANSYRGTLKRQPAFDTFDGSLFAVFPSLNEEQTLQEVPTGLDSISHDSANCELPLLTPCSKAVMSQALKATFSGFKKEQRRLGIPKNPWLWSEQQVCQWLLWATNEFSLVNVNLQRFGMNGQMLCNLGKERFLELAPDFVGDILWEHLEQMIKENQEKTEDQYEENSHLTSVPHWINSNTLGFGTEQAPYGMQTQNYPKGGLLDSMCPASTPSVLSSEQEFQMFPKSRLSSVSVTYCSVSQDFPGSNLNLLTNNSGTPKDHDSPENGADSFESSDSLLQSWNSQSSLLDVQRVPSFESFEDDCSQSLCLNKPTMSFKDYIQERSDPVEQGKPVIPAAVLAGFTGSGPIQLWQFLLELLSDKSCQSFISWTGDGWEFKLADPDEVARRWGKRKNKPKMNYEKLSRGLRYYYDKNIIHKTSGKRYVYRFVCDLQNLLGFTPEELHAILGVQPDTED
The procedure, abridged:
as §1

The target of assay [4] is T4, SPDEF (Homo sapiens, UniProt O95238 1-335).
T4 sequence: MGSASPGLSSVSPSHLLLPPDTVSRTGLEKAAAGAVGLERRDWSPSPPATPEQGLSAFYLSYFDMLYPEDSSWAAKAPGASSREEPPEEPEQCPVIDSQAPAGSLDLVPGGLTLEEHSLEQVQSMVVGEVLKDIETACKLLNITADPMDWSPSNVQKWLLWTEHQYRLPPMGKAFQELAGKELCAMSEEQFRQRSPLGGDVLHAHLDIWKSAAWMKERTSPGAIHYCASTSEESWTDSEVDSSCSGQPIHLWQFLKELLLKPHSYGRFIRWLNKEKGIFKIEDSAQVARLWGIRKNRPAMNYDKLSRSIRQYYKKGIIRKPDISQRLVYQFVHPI
Summed up:
as §1

The target in assay [5] is T5, ETV7 (Homo sapiens, UniProt Q9Y603 1-341).
T5 sequence: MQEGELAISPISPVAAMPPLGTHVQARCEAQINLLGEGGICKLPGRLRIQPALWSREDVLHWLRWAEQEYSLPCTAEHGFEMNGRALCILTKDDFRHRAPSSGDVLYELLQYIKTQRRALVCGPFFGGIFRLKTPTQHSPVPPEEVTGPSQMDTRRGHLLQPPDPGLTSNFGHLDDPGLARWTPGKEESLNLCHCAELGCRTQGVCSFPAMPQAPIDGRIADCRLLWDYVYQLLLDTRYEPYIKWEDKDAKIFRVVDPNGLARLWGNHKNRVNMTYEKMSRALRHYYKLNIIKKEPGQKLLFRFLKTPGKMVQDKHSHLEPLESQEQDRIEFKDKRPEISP
Summed up:
as §1

Assay [6] deals with T6, ELF5 (Homo sapiens, UniProt Q9UKW6-2 1-255).
T6 sequence: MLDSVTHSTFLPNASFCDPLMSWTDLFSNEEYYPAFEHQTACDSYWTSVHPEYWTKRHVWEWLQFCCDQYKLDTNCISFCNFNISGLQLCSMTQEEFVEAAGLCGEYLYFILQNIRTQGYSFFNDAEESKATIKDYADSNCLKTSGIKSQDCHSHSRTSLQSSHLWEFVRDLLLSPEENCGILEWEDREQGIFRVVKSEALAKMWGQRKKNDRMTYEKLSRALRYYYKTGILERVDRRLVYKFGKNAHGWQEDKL
Summed up: as §1

Assay [7] has as its target T7, ETV3 (Homo sapiens, UniProt P41162-2 1-143).
T7 sequence: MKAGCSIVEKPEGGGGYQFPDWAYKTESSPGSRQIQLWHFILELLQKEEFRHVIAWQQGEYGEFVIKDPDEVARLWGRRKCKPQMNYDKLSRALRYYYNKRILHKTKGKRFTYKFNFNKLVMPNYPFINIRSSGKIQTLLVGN
The procedure, abridged:
as §1

In assay [8] the target is ETV6 (Homo sapiens, UniProt P41212 1-452). Summed up:
as §1

Chain of ETV6 (P41212 whole entry): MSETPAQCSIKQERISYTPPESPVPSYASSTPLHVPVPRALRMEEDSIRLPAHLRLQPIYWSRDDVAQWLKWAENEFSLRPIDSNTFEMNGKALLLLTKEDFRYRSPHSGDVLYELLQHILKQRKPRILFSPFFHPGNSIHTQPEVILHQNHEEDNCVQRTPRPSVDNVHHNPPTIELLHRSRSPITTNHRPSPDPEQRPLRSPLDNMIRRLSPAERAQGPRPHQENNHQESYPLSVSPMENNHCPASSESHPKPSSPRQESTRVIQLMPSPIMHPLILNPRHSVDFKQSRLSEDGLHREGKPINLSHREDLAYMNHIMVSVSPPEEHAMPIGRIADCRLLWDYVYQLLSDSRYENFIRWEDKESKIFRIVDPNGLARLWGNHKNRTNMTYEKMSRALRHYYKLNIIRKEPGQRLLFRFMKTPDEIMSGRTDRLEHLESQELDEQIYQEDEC

On to CGCCCC, for which the binding signal was 1.28 fold enrichment (6-mer frequency, TF over GST control) in assay [1]; 1.31 fold enrichment (6-mer frequency, TF over GST control) in assay [2]; 1.05 fold enrichment (6-mer frequency, TF over GST control) in assay [3]; 1.18 fold enrichment (6-mer frequency, TF over GST control) in assay [4]; 1.2 fold enrichment (6-mer frequency, TF over GST control) in assay [5]; 1.1 fold enrichment (6-mer frequency, TF over GST control) in assay [6]. Moreover, the binding signal in assay [7] was 1.16 fold enrichment (6-mer frequency, TF over GST control); in assay [8], 1.19 fold enrichment (6-mer frequency, TF over GST control).

Turning to TATTCG, the binding signal in assay [1] is 1.17 fold enrichment (6-mer frequency, TF over GST control); in assay [2] it was 1.16 fold enrichment (6-mer frequency, TF over GST control); in assay [3] it was 1.13 fold enrichment (6-mer frequency, TF over GST control); in assay [4], 1.1 fold enrichment (6-mer frequency, TF over GST control); in assay [5], 1.19 fold enrichment (6-mer frequency, TF over GST control); in assay [6], 1.09 fold enrichment (6-mer frequency, TF over GST control). The binding signal in assay [7] was 1.19 fold enrichment (6-mer frequency, TF over GST control); in assay [8], 1.02 fold enrichment (6-mer frequency, TF over GST control).

On to TAGCGG, for which the binding signal was 1.1 fold enrichment (6-mer frequency, TF over GST control) in assay [1]; 1.12 fold enrichment (6-mer frequency, TF over GST control) in assay [2]; 1.13 fold enrichment (6-mer frequency, TF over GST control) in assay [3]; 1.1 fold enrichment (6-mer frequency, TF over GST control) in assay [4]; 1.12 fold enrichment (6-mer frequency, TF over GST control) in assay [5]; 1.12 fold enrichment (6-mer frequency, TF over GST control) in assay [6]. Also, the binding signal in assay [7] was 1.09 fold enrichment (6-mer frequency, TF over GST control); in assay [8] it was 1.12 fold enrichment (6-mer frequency, TF over GST control).

Consider TTGTCC, for which the binding signal was 1.35 fold enrichment (6-mer frequency, TF over GST control) in assay [1]; 1.43 fold enrichment (6-mer frequency, TF over GST control) in assay [2]; 1.38 fold enrichment (6-mer frequency, TF over GST control) in assay [3]; 1.45 fold enrichment (6-mer frequency, TF over GST control) in assay [4]; 1.25 fold enrichment (6-mer frequency, TF over GST control) in assay [5]; 1.39 fold enrichment (6-mer frequency, TF over GST control) in assay [6]. Also, the binding signal is 1.36 fold enrichment (6-mer frequency, TF over GST control) in assay [7] and 1.32 fold enrichment (6-mer frequency, TF over GST control) in assay [8].

Regarding GTACCT, the binding signal in assay [1] is 1.19 fold enrichment (6-mer frequency, TF over GST control); in assay [2], 1.19 fold enrichment (6-mer frequency, TF over GST control); in assay [3], 1.21 fold enrichment (6-mer frequency, TF over GST control); in assay [4], 1.27 fold enrichment (6-mer frequency, TF over GST control); in assay [5], 1.2 fold enrichment (6-mer frequency, TF over GST control); in assay [6], 1.31 fold enrichment (6-mer frequency, TF over GST control). The binding signal in assay [7] is 1.14 fold enrichment (6-mer frequency, TF over GST control); in assay [8] it was 1.19 fold enrichment (6-mer frequency, TF over GST control).

As to CTCGAA, the binding signal in assay [1] is 1.22 fold enrichment (6-mer frequency, TF over GST control); in assay [2], 1.24 fold enrichment (6-mer frequency, TF over GST control); in assay [3] it was 1.2 fold enrichment (6-mer frequency, TF over GST control); in assay [4], 1.11 fold enrichment (6-mer frequency, TF over GST control); in assay [5], 1.19 fold enrichment (6-mer frequency, TF over GST control); in assay [6] it was 1.17 fold enrichment (6-mer frequency, TF over GST control). For the same sequence, the binding signal in assay [7] was 1.18 fold enrichment (6-mer frequency, TF over GST control); in assay [8] it was 1.12 fold enrichment (6-mer frequency, TF over GST control).

Turning to GTACAT, the binding signal was 1.36 fold enrichment (6-mer frequency, TF over GST control) in assay [1]; 1.32 fold enrichment (6-mer frequency, TF over GST control) in assay [2]; 1.36 fold enrichment (6-mer frequency, TF over GST control) in assay [3]; 2.06 fold enrichment (6-mer frequency, TF over GST control) in assay [4]; 1.53 fold enrichment (6-mer frequency, TF over GST control) in assay [5]; 1.3 fold enrichment (6-mer frequency, TF over GST control) in assay [6]. Also, the binding signal is 1.34 fold enrichment (6-mer frequency, TF over GST control) in assay [7] and 1.4 fold enrichment (6-mer frequency, TF over GST control) in assay [8].

Regarding TCACCC, the binding signal in assay [1] is 1.2 fold enrichment (6-mer frequency, TF over GST control); in assay [2], 1.16 fold enrichment (6-mer frequency, TF over GST control); in assay [3], 1.13 fold enrichment (6-mer frequency, TF over GST control); in assay [4], 1.23 fold enrichment (6-mer frequency, TF over GST control); in assay [5] it was 1.04 fold enrichment (6-mer frequency, TF over GST control); in assay [6] it was 1.07 fold enrichment (6-mer frequency, TF over GST control). In addition, the binding signal was 1.14 fold enrichment (6-mer frequency, TF over GST control) in assay [7] and 1.05 fold enrichment (6-mer frequency, TF over GST control) in assay [8].
